Measured values: PubChem BioAssay (NCI)
Compounds without any hit were thinned out: in the full panel of roughly 83,000, 20% have a hit.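 How to read the values: 0–100, growth inhibition (40 = 60% inhibited); 0, no net growth; -100 to 0, cell death (-40 = 40% of starting cells died; -100 = all dead).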 A number with no mark means an inactive call. The source made the active and inactive calls. The calls were made as follows: active = growth percent below 10; inactive = the rest.

What was measured:
Test in all cases: NCI-60 one-dose screen, 48 h (100 = growth as untreated, 0 = no growth, -100 = all killed)
DU-145 prostate = settings: 10 µM unless noted
K-562 leukemia = settings: 10 µM unless noted
MDA-MB-231 breast = settings: 10 µM unless noted
RXF 393 renal = settings: 10 µM unless noted
SF-268 CNS = settings: 10 µM unless noted
SF-295 CNS = settings: 10 µM unless noted
SF-539 CNS = settings: 10 µM unless noted
UACC-257 melanoma = settings: 10 µM unless noted
M14 melanoma = settings: 10 µM unless noted
HCT-15 colon = settings: 10 µM unless noted
HT29 colon = settings: 10 µM unless noted
SNB-75 CNS = settings: 10 µM unless noted
SNB-19 CNS = settings: 10 µM unless noted
U251 CNS = settings: 10 µM unless noted
PC-3 prostate = settings: 10 µM unless noted
SK-MEL-5 melanoma = settings: 10 µM unless noted
UACC-62 melanoma = settings: 10 µM unless noted
LOX IMVI melanoma = settings: 10 µM
SK-MEL-28 melanoma = settings: 10 µM unless noted

Row | SMILES | growth (DU-145 prostate) [%] | growth (K-562 leukemia) | growth (MDA-MB-231 breast) | growth (RXF 393 renal) [%] | growth (SF-268 CNS) | growth (SF-295 CNS) | growth (SF-539 CNS) | growth (UACC-257 melanoma) | growth (M14 melanoma) [%] | growth (HCT-15 colon) | growth (HT29 colon) | growth (SNB-75 CNS) | growth (SNB-19 CNS) [%] | growth (U251 CNS) [%] | growth (PC-3 prostate) | growth (SK-MEL-5 melanoma) | growth (UACC-62 melanoma) | growth (LOX IMVI melanoma) | growth (SK-MEL-28 melanoma) [%]
1 | CC(=O)NNC(=S)/N=C\C(C(=O)c1ccccc1)=C(/O)c1ccccc1 | 108 | 101% | 89.6% | 97.7 | 99.2% | 108% | 101% | 102% | 103 | 98.7% | 93.8% | 86.3% | 105 | 99.5 | 93% | 101% | 101% | 94% | 106
2 | O=c1nc(Nc2cccc(Cl)c2)oc2cc(Cl)oc(=O)c12 | 113 | 81.6% | 50.9% | 42.5 | 66.9% | – | 79.8% | 87% | – | 83.4% | 85.5% | 67.2% | 94.3 | 79.6 | 61.8% | 106% | 78.7% | 73.5% | 85.5
3 | C=CCNC(=S)N/C=C(/C(=O)c1ccccc1)c1ccccc1 | 109 | 102% | 107% | 111 | 98.2% | 110% | 101% | 109% | 91.9 | 108% | 120% | 88.5% | 106 | 96.7 | 99.9% | 102% | 98.8% | 98.1% | 104
4 | Cc1ccc2nc(N)nnc2c1 | 98.4 | 108% | 127% | – | 98.2% | 118% | 103% | 127% | 99.2 | 102% | 112% | 90.5% | 102 | 111 | 96% | 108% | 105% | 100% | 110
5 | CCCOCc1cn[nH]n1 | 108 | 104% | 110% | 109 | 103% | 101% | 98.8% | 94% | 106 | 106% | 105% | 98.1% | 115 | 96.1 | 102% | 106% | 98.2% | 98.6% | 109
6 | CCCCCC/C=C\CCCCCCCCCc1cc(O)cc(OC)c1O | 26 | 7.81% (active) | -43.1% (active) | 22.7 | 9.15% (active) | 2.68% (active) | -58.3% (active) | -4.96% (active) | 27.3 | 3.68% (active) | 8.67% (active) | 6.11% (active) | 24 | 10.2 | 1.77% (active) | -29% (active) | 6.32% (active) | -86.3% (active) | 24
7 | CC(C)(C)[Si](C)(C)OCC1OC(n2cnc3c(N)ncnc32)CC1OS(C)(=O)=O (stereo unspecified) | 105 | 105% | 102% | 102 | 97.9% | 110% | 108% | 94.7% | 104 | 115% | 108% | 97.4% | 108 | 91.7 | 103% | 98.5% | 90.4% | 95.4% | 105
8 | CC1CC2C3CCC4=CC(=O)CCC4(C)C3CCC2(C)C1(O)C(=O)CO (stereo unspecified) | 130 | 98.4% | 108% | 122 | 121% | 124% | 107% | 114% | 111 | 106% | 97.4% | 110% | 110 | 108 | 93.9% | 104% | 108% | – | 109
9 | COC1OC(C(COC(C)=O)OC(C)=O)C(OC(C)=O)C(OC(C)=O)C1OC(C)=O (stereo unspecified) | 115 | 119% | 126% | 115 | 113% | – | 92% | 110% | 106 | 92.5% | 105% | 97.6% | 99.4 | 101 | 107% | 106% | 110% | 103% | 105
10 | C=C1C(=O)C2CCN1CC2 | 103 | 57.3% | 125% | 89.6 | 102% | 96.1% | 102% | 108% | 92.3 | 105% | 89.8% | 89.2% | 105 | 100 | 101% | 104% | 97.3% | 98.9% | 95.6
11 | O=[N+]([O-])c1ccc2[nH]c(=S)n(/C=C(/c3ccc(Cl)cc3Cl)S(=O)(=O)Cc3ccc(Cl)cc3Cl)c2c1 | 102 | 102% | 96.2% | 109 | 97% | 97.4% | 99.6% | 86.5% | – | 101% | 98.9% | 108% | 102 | 98.1 | 94.7% | 101% | 101% | 98.6% | 110
12 | Cc1ccc(NCN2C(=O)c3ccccc3C2=O)c(C)n1 | 107 | 108% | 115% | 114 | 105% | 106% | 116% | 105% | – | 115% | 104% | 116% | 113 | 103 | 101% | 100% | 109% | 104% | 116
13 | COc1ccc(-c2csc(NC(=O)Nc3nc(-c4ccc(OC)cc4)cs3)n2)cc1 | 72.8 | 67.5% | 92.9% | 98.5 | 81.9% | 87.9% | 90% | 67.4% | 83.6 | 86.5% | 104% | 99.2% | 96.6 | 79.5 | 67.4% | 29.3% | 81.3% | 83.6% | 99
14 | O=S(Cc1ccccc1)/C(=C/NC(=S)Nc1ccccc1)c1ccccc1 (stereo unspecified) | 104 | 106% | 108% | 116 | 99.2% | 114% | 99.7% | 98% | 98.5 | 106% | 104% | 80.2% | 110 | 100 | 95.4% | 104% | 103% | 90.9% | 106
15 | CCCCNc1ccc(-c2ccc(NCCCC)cc2)cc1 | 83.1 | 46.7% | 84.1% | 79.7 | 70% | 57.4% | 49.5% | 70.7% | 71.7 | 50.6% | 101% | 83% | 77.3 | 64.2 | 71.7% | -40.7% (active) | 42.8% | 25.9% | 71.5
16 | S=CN1CCCCC1 | 106 | 101% | 108% | 102 | 96.7% | 96% | 97.4% | 91.8% | 106 | 99.9% | 108% | 93.2% | 109 | 89.1 | 99.3% | 104% | 106% | 99% | 103
17 | C=COC(=O)CCOCC(CC)CCCC (stereo unspecified) | 96.5 | 92.9% | 106% | 108 | 99.5% | 102% | 105% | 108% | 99.9 | 104% | 104% | 97.2% | 104 | 102 | 98.2% | 107% | 99.5% | 98.8% | 113
